For 43 sequences, binding signal results are on record in paper PMC10726135, “HNF4α isoforms regulate the circadian balance between carbohydrate and lipid metabolism in the liver”.

In all, about 18,000 sequences were measured (“log2 normalized intensity”: median about 0.39, highest 2% from about 6.6 on). This excerpt belongs to a sample that is enriched for the highest values.

This experiment addresses T1, HNF4alpha2 (COS-7 nuclear extract) (Homo sapiens, UniProt P41235 1-474).
T1 sequence: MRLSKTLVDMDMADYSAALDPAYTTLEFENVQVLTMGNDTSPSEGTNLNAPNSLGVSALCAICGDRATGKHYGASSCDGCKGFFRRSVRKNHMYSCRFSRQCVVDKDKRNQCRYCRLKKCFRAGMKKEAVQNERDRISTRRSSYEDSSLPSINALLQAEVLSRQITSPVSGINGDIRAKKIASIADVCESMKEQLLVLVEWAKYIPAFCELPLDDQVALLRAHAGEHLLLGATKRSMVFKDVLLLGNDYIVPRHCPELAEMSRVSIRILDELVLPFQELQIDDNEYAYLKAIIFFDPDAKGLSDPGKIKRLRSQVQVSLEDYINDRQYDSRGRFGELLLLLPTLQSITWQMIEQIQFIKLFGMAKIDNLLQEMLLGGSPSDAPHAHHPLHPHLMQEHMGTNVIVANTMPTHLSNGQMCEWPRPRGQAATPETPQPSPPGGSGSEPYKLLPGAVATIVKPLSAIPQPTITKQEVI
Kind of experiment: protein-binding microarray; COS-7 nuclear extract on double-stranded Agilent 4x180k PBM; binding buffer, salt, pH and temperature not given in the material; high values mean tight binding. To be noted: chain copies: 2; label: 3' end of strand 1 on the slide; dsDNA, one strand shown. Summed up: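 Using CaPO4, COS-7 cells were transiently transfected with a human HNF4α isoform expression vector, and their nuclear extracts were applied to a custom Agilent SurePrint G3 4x180k double-stranded oligonucleotide array (~60 nt; ~44,000 test sequences in quadruplicate). Bound HNF4α was imaged at 2-µm resolution with an Agilent G2565CA scanner. Agilent software supplied the background-corrected, normalized gProcessedSignal that serves as the binding signal.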
In the case of “AGCAGCCTCAGTGGCTCACAAATGGAGTTTGCCTAGGGAGATTAGAGTATCGGTCGA”, the binding signal was 0.801 log2 normalized intensity.
With “GGCCAGATAAAGCAGGTTGTACCTTGACCCGCCTAGGGAGATTAGAGTATCGGTCGA” the figure was 8.92 log2 normalized intensity; with “CTGACCTCAAGTGACCTTTGACCTCTGGCCGCCTAGGGAGATTAGAGTATCGGTCGA”, 11 log2 normalized intensity; with “GGAAACTCCATTTCCTTCTAGCTCCCCAATGCCTAGGGAGATTAGAGTATCGGTCGA”, 3.53 log2 normalized intensity.
For “CCCAGATATCTCTGGTAAACAGCTGACAATGCCTAGGGAGATTAGAGTATCGGTCGA”, the binding signal was -0.967 log2 normalized intensity.
Regarding “TTGTTTACTCATGTGGTCCTAAGACTAACCGCCTAGGGAGATTAGAGTATCGGTCGA”, the binding signal turned out to be -0.3 log2 normalized intensity.
With “CATCCTCATTGCCTCTGGGCTTTGATGGACGCCTAGGGAGATTAGAGTATCGGTCGA” the figure was 1.64 log2 normalized intensity; with “GGCTATACAATTCCAGCAAGGATGGGGGCAGCCTAGGGAGATTAGAGTATCGGTCGA”, -0.832 log2 normalized intensity.
Turning to “ATCTCAGCTCACTGTAACCTTTGCCCCCCTGCCTAGGGAGATTAGAGTATCGGTCGA”, the binding signal is 8.75 log2 normalized intensity.
With “GGTGGGCTGCTCCCAGTGCCCTTTGAACTCGCCTAGGGAGATTAGAGTATCGGTCGA” the figure was 8.32 log2 normalized intensity.
As to “CCCCTCAGTTTTTCTCTTTTGACCTTTGGAGCCTAGGGAGATTAGAGTATCGGTCGA”, the binding signal is 8.9 log2 normalized intensity.
With “CCTCCCTCCATGCTGTAGATTGTGGAATGTGCCTAGGGAGATTAGAGTATCGGTCGA” the figure was 1.81 log2 normalized intensity; with “TTGGACTTTGGTCATCCTTTACTTTCCCAAGCCTAGGGAGATTAGAGTATCGGTCGA”, 5.18 log2 normalized intensity.
“CTGACCTTTGCCCCCAGCCTCTCACAGTAGGCCTAGGGAGATTAGAGTATCGGTCGA”: the binding signal turned out to be 6.87 log2 normalized intensity.
For “TAAGTTTAAGTCCAGAAAAGACCAAAAAGGGCCTAGGGAGATTAGAGTATCGGTCGA”, the binding signal is 0.39 log2 normalized intensity.
Consider “ACTTTGACCTTGGCACTGAAGAATGTCTAAGCCTAGGGAGATTAGAGTATCGGTCGA”, for which the binding signal was determined as 1.8 log2 normalized intensity.
With “AGATTTGAATATGTACATGGACTTTGAACCGCCTAGGGAGATTAGAGTATCGGTCGA” the figure was 10.3 log2 normalized intensity.
With “CAACTTTCTCCTCCAGGACCTTGCCCTTTAGCCTAGGGAGATTAGAGTATCGGTCGA” the figure was 4.23 log2 normalized intensity.
As to “AGGTCAAAGTGCAACTACAAGGAGCAGCCTGCCTAGGGAGATTAGAGTATCGGTCGA”, the binding signal is 3.48 log2 normalized intensity.
On to “AGCTGGGCCTGTGCTGGGGACAAAAGCTGAGCCTAGGGAGATTAGAGTATCGGTCGA”, for which the binding signal turned out to be -0.959 log2 normalized intensity.
With “TACTTTGCTTCCAAGTTATGCAGACCTTTGGCCTAGGGAGATTAGAGTATCGGTCGA” the figure was 2.14 log2 normalized intensity.
As for “GTCTTGAGCGCAAATGATCAAAGGTCGGTTGCCTAGGGAGATTAGAGTATCGGTCGA”, the binding signal was found to be 5.6 log2 normalized intensity.
As for “GATGTTCGTTTGGATCGCTTGGCTCAGGCCGCCTAGGGAGATTAGAGTATCGGTCGA”, the binding signal was -0.819 log2 normalized intensity.
With “AAGCAGAAGCTGCACACATGTCAAAGGTCAGCCTAGGGAGATTAGAGTATCGGTCGA” the figure was 6.19 log2 normalized intensity; with “TATTCCCAGGTTCCAAAGGTCACCCGTATTGCCTAGGGAGATTAGAGTATCGGTCGA”, 6.51 log2 normalized intensity; with “TTTTCCTTGGCTGTGCTGCCCTTTGCCCTTGCCTAGGGAGATTAGAGTATCGGTCGA”, 7.6 log2 normalized intensity.
Then “CGAACCTGTCTCCAGAGGACTTGCGGTGTTGCCTAGGGAGATTAGAGTATCGGTCGA”, with 0.482 log2 normalized intensity; and “GCAGTGAGGGTGGGTTCAAAGGTCAGAAAAGCCTAGGGAGATTAGAGTATCGGTCGA”, with 7.95 log2 normalized intensity; and “GCACTGATAAGCGTATTTCAACCTTTGATCGCCTAGGGAGATTAGAGTATCGGTCGA”, with 7.8 log2 normalized intensity.
Then “AAGGTCAGGATCTCAGCCGCGCGGCTTCAGGCCTAGGGAGATTAGAGTATCGGTCGA”, with -0.906 log2 normalized intensity; and “TGTGAGTCCAGTTGAATGATGGCGAGTGTGGCCTAGGGAGATTAGAGTATCGGTCGA”, with 1.62 log2 normalized intensity.
For “CTCCTGTTTGTATTCCTTGTCCTTGACCCTGCCTAGGGAGATTAGAGTATCGGTCGA”, the binding signal was found to be 4.35 log2 normalized intensity.
Then “ACCACATTCTCACCACTAGGAAACTGACCTGCCTAGGGAGATTAGAGTATCGGTCGA”, with 3.23 log2 normalized intensity.
On to “CTAATGGAGAGGATGGGGACAAAGGTCAAGGCCTAGGGAGATTAGAGTATCGGTCGA”, for which the binding signal was 7.24 log2 normalized intensity.
As to “CCTGCATATCCTGACTGCTGACCTTTAAGCGCCTAGGGAGATTAGAGTATCGGTCGA”, the binding signal is 4.85 log2 normalized intensity.
With “CATACTTCTTCCTGTTTGACCTTCGAACCCGCCTAGGGAGATTAGAGTATCGGTCGA”, the binding signal was 9.59 log2 normalized intensity.
With “CTTGGACTTTAACCTTTAGATTACTAGGAAGCCTAGGGAGATTAGAGTATCGGTCGA” the figure was 6.18 log2 normalized intensity; with “ATGCCCCTCCCAGGGACACATGCCCCTTCCGCCTAGGGAGATTAGAGTATCGGTCGA”, 5.44 log2 normalized intensity; with “GCGGCTTCAGAGGCCAGCAGTGCTTTTCCCGCCTAGGGAGATTAGAGTATCGGTCGA”, -0.963 log2 normalized intensity.
Consider “AGGGTGACCCCTGTGGTACAGGCAGTGACTGCCTAGGGAGATTAGAGTATCGGTCGA”, for which the binding signal turned out to be 1.48 log2 normalized intensity.
Consider “AAGTCCAGTCTTATCTGAGACTCAAGGCAAGCCTAGGGAGATTAGAGTATCGGTCGA”, for which the binding signal was determined as -0.968 log2 normalized intensity.
With “CTGCAGATTGACTCAGGCATTCTGACCTTTGCCTAGGGAGATTAGAGTATCGGTCGA” the figure was 6.93 log2 normalized intensity; with “ATATCCCTGAGAGGCCAGTTTGACCTTTGCGCCTAGGGAGATTAGAGTATCGGTCGA”, 8.38 log2 normalized intensity.
